RGS4 inhibitor: blocks human RGS4-accelerated GTP hydrolysis; P49798; Transcreener GDP fluorescence polarization, RGS4-accelerated GTP hydrolysis; Potency, µM (titrated, usually from 114 µM), for the others: at the highest dose activity change, negative = inhibition, actives largely listed as inhibitors; 0.039% of 390,000 active; AID 504845; further: on the % scale 0 is the no-effect control and ±100 the full control effect; nearly all actives have a fitted effect of over 75% in size
Target sequence (P49798 whole entry, looked up): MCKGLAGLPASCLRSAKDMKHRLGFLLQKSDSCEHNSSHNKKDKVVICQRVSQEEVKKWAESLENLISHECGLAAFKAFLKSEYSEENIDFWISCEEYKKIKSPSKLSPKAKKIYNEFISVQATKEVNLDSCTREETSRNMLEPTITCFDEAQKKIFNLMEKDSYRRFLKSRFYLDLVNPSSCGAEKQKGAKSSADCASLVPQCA
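MLSMR compounds (23 nl, pin-transferred) preincubated 10 min at room temperature with a 500nM (2x) first reagent, then RGS4 at 900nM (2x) plus Transcreener GDP mix added; fluorescence polarization (620/688 nm) read before and after 90 min at 30 °C.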
SW480 rereplic: inducers of DNA re-replication in SW480 colon cancer cells. Potency, µM (doses to about 46.1 µM), for inactives: top-dose re-replication activation, usual class: activators. 1.8% of 340,000 active. SW480 DNA re-replication, Hoechst DNA content imaging, 48 h; further: % of control where 0% means no effect; nearly all actives have a fitted effect of over 55% in size
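DNA re-replication was detected as more nuclei of elevated Hoechst intensity after 48 hr exposure to compound (23 nL pinned per well of 250 cells).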
MCF10A rerep: DNA re-replication induction in MCF 10a cells; MCF 10A DNA re-replication, Hoechst nuclear intensity, 48 h; Potency, µM (series often up to 46.1 µM), for the others: at the top dose activity, positive = re-replication, hits mostly activators; 2.9% of 350,000 active; further: % of control where 0% means no effect; nearly all actives have a fitted effect of over 50% in size
TSG101-PTAP inh: blocks PTAP/TSG101 interaction to inhibit HIV-1 budding. AID 493005. Potency, µM (doses to about 115 µM), without a hit: at the top dose activity change, negative = inhibition, hits mostly inhibitors. Fluorescence polarization, FITC-PTAP peptide / Tsg101 binding. 340,000 tested, under 10 active; active means well fitted inhibition curve with a large enough effect in the main read-out, with a control signal flat, not every such curve was filed as active; inconclusive means small, poorly fitted or top-dose-only effect, or effect the other way, or a change in a side signal; inactive means no such curve, though single readings can be large or run the other way; further: % of control where 0% means no effect
Target sequence (Q99816 whole entry, looked up): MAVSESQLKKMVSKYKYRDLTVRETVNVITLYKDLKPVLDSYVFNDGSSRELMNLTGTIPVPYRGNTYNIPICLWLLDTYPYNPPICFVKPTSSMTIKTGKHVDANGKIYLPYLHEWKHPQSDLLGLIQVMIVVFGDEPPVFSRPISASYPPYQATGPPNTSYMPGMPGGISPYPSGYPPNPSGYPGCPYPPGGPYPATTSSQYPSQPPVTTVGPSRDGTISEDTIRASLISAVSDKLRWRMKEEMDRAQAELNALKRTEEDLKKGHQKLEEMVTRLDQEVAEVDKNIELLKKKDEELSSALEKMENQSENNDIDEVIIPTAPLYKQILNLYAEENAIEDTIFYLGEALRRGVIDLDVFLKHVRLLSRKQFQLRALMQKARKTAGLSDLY
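Steps: Tsg101 binding domain dispensed (10 uM final), compounds pinned in DMSO, FITC-labeled PTAP-motif peptide added (50 nM final); after 20 min binding at room temperature, polarization measured.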
KB-V1 MDR tox: KB-V1 MDR subline cytotoxicity; 3.4% of 400,000 active; KB-V1 MDR cells viability, CellTiter-Glo, 72 h; AID 1347076; Potency, µM (top dose mostly 46.1 µM), actives largely listed as cytotoxic; further: on the % scale 0 is the no-effect control and ±100 the full control effect; nearly all actives have a fitted effect of over 60% in size
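Potencies derive from concentration-effect curves fitted to normalized luminescence (CellTiter-Glo) of KB-V1 cells treated for 72 h at 37 degrees C in phenol-red-free DMEM containing 10% FBS.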
KB-3-1 cytotox: KB-3-1 parental cell cytotoxicity; KB-3-1 viability, CellTiter-Glo ATP luminescence, 72 h; AID 1347075; 1.4% of 400,000 active; Potency, µM (titrated, usually from 46.1 µM), usual class: cytotoxic; further: on the % scale 0 is the no-effect control and ±100 the full control effect; nearly all actives have a fitted effect of over 60% in size
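Screening of KB-3-1 cells (DMEM, 10% FBS, phenol-red free) ran from lowest to highest compound concentration; after 72 h at 37 °C viability was read luminescently and curves fitted.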
* = called active by the depositor; i = inactive; ? = inconclusive; . = not tested or not shown; ! = not confirmed by another sample; [ ] = another dose, or the depositor's remark. Rows were chosen to be rich in hits. Some 6.6% of all compounds tested hit in one or more screens of this group. Unless noted, the call rests on the fitted dose curve; in most records, active means well fitted curve in the direction sought with a large enough effect; inconclusive means small, poorly fitted or top-dose-only effect, or another doubt; inactive means no such curve, though single readings can be large; an effect the other way counts as inactive or inconclusive. Potency means the concentration at half of the fitted maximal effect.

SMILES	RGS4 inhibitor	SW480 rereplic	MCF10A rerep	TSG101-PTAP inh	KB-V1 MDR tox	KB-3-1 cytotox
O=C(O)Cc1c(O)ccc2ccccc12	-8%	-1%	-2%	-9%	i	i
COc1ccc(CCNc2c(C)c(C)nc3ncnn23)cc1	19%	8.2µM*	?	1%	i	i
COc1ccc(OC)c(CNS(=O)(=O)c2c(C(=O)N3CCC(C)CC3)c(C)n(C)c2C)c1	-20%	.	.	.	.	.
CC(=O)Nc1cccc(NC(=O)c2c(-c3ccccc3)c(-c3ccccc3)nn(C)c2=O)c1	-1%	.	.	.	.	.
c1ccc2nc(N3CCCC3)c(N3CCCCC3)nc2c1	1%	0%	21µM*	2%	i	i
CN(C)C1=NCC(CSC(=N)N)S1 (stereo unspecified)	13%	8.2µM*	?	-5%	i	i
CCOc1ccccc1CNC(=O)CSc1n[nH]c(-c2ccccc2)n1	18%	.	.	.	i	i
CCOc1ccc(-n2nc(CO)c(C(=O)NCc3cccc(OC)c3)n2)cc1	-2%	.	.	.	.	.
COc1ccc(S(=O)(=O)N2CCC(NC(=O)OCc3c(Cl)cccc3Cl)CC2)cc1	-2%	5%	?	-8%	8.2µM*	i
COc1ccc(NC(=O)N(C2CCCCC2)C2CCN(C(C)C)CC2)c(OC)c1	-11%	-5%	4%	-1%	15µM*	i
COC(=O)Cn1c2ccccc2c2nc3ccccc3nc21	-18%	8%	1%	-1%	i	i
CC(=O)c1cccc(NC(=O)CN2C(=O)c3cccnc3Sc3ccccc32)c1	-33%	.	.	.	i	i
CN(Cc1cnc2nc(N)nc(N)c2n1)c1ccc(C(=O)NC(CCC(=O)O)C(=O)O)cc1C(F)(F)F (stereo unspecified)	-5%	11%	0%	0%	?	0.013µM*
Cc1c(-c2ccc(Cl)cc2)c(=O)oc2c(CN3CCN(CCO)CC3)c(O)ccc12	6%	.	.	.	i	i
CCC(Sc1nc2nccnc2c(=O)n1Cc1ccc(OC)cc1)C(=O)NC1CCCCC1 (stereo unspecified)	-8%	.	.	.	.	.
Cn1c(CCN2CCN(c3ccccn3)CC2)nc2cc(NC(=O)COc3ccc(Cl)cc3)ccc21	-9%	7.3µM*	3%	-3%	?	i
COc1ccc(CCNC(=O)CSCc2ccc([N+](=O)[O-])cc2)cc1OC	?	-271%	-5%	-5%	i	i
Cc1c(Cl)cccc1-n1ncc(C(=O)N2CCC(C)CC2)c1C1CCN(C(=O)OC(C)(C)C)CC1	-8%	.	.	.	i	i
O=C(c1ccc(Cl)cc1)N1CCN(S(=O)(=O)/C=C/c2ccccc2)CC1	-2%	-24%	-2%	-9%	i	23µM*
COc1ccc2nc(NC(=O)CCc3cc(OC)c(OC)c(OC)c3)sc2c1	-22%	9%	1%	-2%	21µM*	i
COc1ccc(CNC(=O)c2oc3c(c2C)-c2nn(Cc4ccc(Cl)cc4)cc2CC3)cc1	-4%	.	.	.	.	.
CCC1(CC)C(=O)C2=C3C1[C@H](C(=O)OC)CC(C(=O)OC)C[C@H]3[C@H]1C(=O)N(C)C(=O)[C@H]1[C@H]2C (stereo partly specified)	13%	.	.	.	.	.
COc1ccc(OC)c(NC(=O)CCNS(=O)(=O)c2cccc3nonc23)c1	6%	-16%	1%	0%	i	i
Cc1ccc(NS(=O)(=O)c2cc3c(cc2Cl)CCC(=O)N3)cc1Cl	.	.	.	.	i	i
CCOc1ccccc1CNC(=O)c1cc(-c2ccc(OC)cc2)nc2ccc(C(C)C)cc12	-1%	.	.	.	i	i
SMILES	RGS4 inhibitor	SW480 rereplic	MCF10A rerep	TSG101-PTAP inh	KB-V1 MDR tox	KB-3-1 cytotox
O=C(Cn1nc(-c2ccccc2)c2cnc3ccccc3c21)Nc1ccccc1	0%	.	.	.	i	i
O=C(CSc1nnc(-c2n[nH]c3ccccc23)n1-c1ccccc1)Nc1cccc(Cl)c1	-28%	4%	-49%	-3%	7.3µM*	i
COc1cc(NC(=O)C2CC(c3cccc(OC)c3OC)=NO2)cc(OC)c1OC (stereo unspecified)	2%	?	16µM*	0%	i	?
CNc1nc(N)c([N+](=O)[O-])c(NC2CCCCC2)n1	-2%	-7%	-2%	0%	i	i
COCCCn1c(SCC(=O)Nc2ccccc2OC)nc2c(sc3ccccc32)c1=O	-36%	.	.	.	.	.
CC(OC(=O)c1cccc(S(=O)(=O)Nc2cccc(C(F)(F)F)c2)c1)C(=O)Nc1ccc2c(c1)OCCO2 (stereo unspecified)	-19%	8%	?	-6%	15µM*	?
O=C(CSc1ccc(-c2cccs2)nn1)Nc1cccc(F)c1	-8%	.	.	.	i	?
O=C(CNC(=O)c1ccccc1)OCC(=O)c1cccc2ccccc12	7%	.	.	.	i	?
O=[N+]([O-])c1cccc(CN2C(COCc3ccccc3)CCC=CS2(=O)=O)c1 (stereo unspecified)	-1%	.	.	.	.	.
CC(C)CCNC(=O)C1CCN(c2nc3ccccc3o2)CC1	11%	-3%	-6%	-2%	13µM*	?
CCOC(=O)c1ccc([N+](=O)[O-])c(CS(=O)(=O)c2ccc(Cl)cc2)c1	16%	-1%	21µM*	-6%	i	i
N=c1c(C(=O)NCC2CCCO2)cc2c(=O)n3ccccc3nc2n1C1CCCC1 (stereo unspecified)	-2%	?	5.2µM*	-3%	i	i
COc1cc(C)ccc1OCC(=O)Nc1ccccc1N1CCOCC1	3%	-6%	19%	-1%	5.8µM*	i
CN1CCN(C(c2ccc(F)cc2)c2sc3nc(-c4ccco4)nn3c2O)CC1 (stereo unspecified)	1%	.	.	.	?	i
Cn1c(=O)cc(OCC(=O)N2CCCc3ccccc32)c2ccccc21	-14%	-4%	7%	-4%	15µM*	i
CC(=O)N1N=C(c2ccccc2)OC1(C)CC(=O)Nc1ccccc1 (stereo unspecified)	-5%	-7%	-10%	0%	?	i
CC(C)C[C@H](CO)N(Cc1ccccc1)S(=O)(=O)N(Cc1ccccc1)[C@@H](CO)CC(C)C	5%	18%	?	.	21µM*!	?
Cc1ccc(S(=O)(=O)N2CCN(Cc3cc4c(cc3Br)OCCO4)CC2)cc1	-1%	-7%	?	3%	i	3.7µM*
COc1cccc(CN(C)C(=O)CN2C(=O)NC3(CCCc4ccccc43)C2=O)c1 (stereo unspecified)	-12%	-3%	-3%	-2%	21µM*	i
C=CCN1C(=O)S/C(=C/c2ccsc2)C1=O	-10%	-6%	-2%	0%	?	i
Brc1ccc2c(c1)OCCOCCOCCOCCOCCO2	-18%	-6%	-2%	-1%	i	i
